Assay results: PubChem BioAssay AID1159580 (chemical genetic matrix, 2015)
The campaign covered roughly 5,500 compounds. About 2,000 (36%) were called active. Another 18% or so got no clear call; they are omitted. Cut-off read from the data, not from the text of the source: active = normalized growth mostly below about 0.91 (no sharp cut-off); inconclusive = no clear call, values can overlap the other calls; inactive = mostly above about 0.92. Some of the results follow.

Assay: chemical genetic growth profiling, strain panel (AID 1159580);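 note: tested at 20 µM; growth read once vehicle control cultures reached saturation at 30 °C; 1 = growth at the plate median or of vehicle wells; lower values mean less growth of the strain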
Settings: growth OD
[1] = S. cerevisiae deletion strains, locus YBR021W, strain FUR4, stronger effect = lower value
[2] = S. cerevisiae deletion strains, locus YBR229C, strain ROT2, stronger effect = lower value
[3] = S. cerevisiae deletion strains, locus YCL029C, strain bik1, stronger effect = lower value
[4] = S. cerevisiae deletion strains, locus YDL035C, strain GPR1, stronger effect = lower value
[5] = S. cerevisiae deletion strains, locus YDL074C, strain BRE1, stronger effect = lower value
[6] = S. cerevisiae deletion strains, locus YDL101C, strain DUN1, stronger effect = lower value
[7] = S. cerevisiae deletion strains, locus YDL185W, strain tfp1, stronger effect = lower value
[8] = S. cerevisiae deletion strains, locus YDL192W, strain arf1, stronger effect = lower value
[9] = S. cerevisiae deletion strains, locus YDR101C, strain arx1, stronger effect = lower value
[10] = S. cerevisiae deletion strains, locus YDR162C, strain NBP2, stronger effect = lower value
[11] = S. cerevisiae deletion strains, locus YDR318W, strain mcm21, stronger effect = lower value
[12] = S. cerevisiae deletion strains, locus YDR388W, stronger effect = lower value
[13] = S. cerevisiae deletion strains, locus YDR502C, strain sam2, stronger effect = lower value
[14] = S. cerevisiae deletion strains, locus YER110C, stronger effect = lower value
[15] = S. cerevisiae deletion strains, locus YER155C, strain BEM2, stronger effect = lower value
[16] = S. cerevisiae deletion strains, locus YER167W, strain BCK2, stronger effect = lower value
[17] = S. cerevisiae deletion strains, locus YGL078C, strain dbp3, stronger effect = lower value
[18] = S. cerevisiae deletion strains, locus YGL086W, strain mad1, stronger effect = lower value
[19] = S. cerevisiae deletion strains, locus YGL248W, strain PDE1, stronger effect = lower value
[20] = S. cerevisiae deletion strains, locus YGR078C, strain PAC10, stronger effect = lower value
[21] = S. cerevisiae deletion strains, locus YGR135W, strain pre9, stronger effect = lower value
[22] = S. cerevisiae deletion strains, locus YGR252W, strain gcn5, stronger effect = lower value
[23] = S. cerevisiae deletion strains, locus YHR030C, strain SLT2, stronger effect = lower value
[24] = S. cerevisiae deletion strains, locus YHR079C, strain IRE1 (second series), stronger effect = lower value
[25] = S. cerevisiae deletion strains, locus YHR094C, strain hxt1, stronger effect = lower value
[26] = S. cerevisiae deletion strains, locus YHR129C, strain ARP1, stronger effect = lower value
[27] = S. cerevisiae deletion strains, locus YHR200W, strain rpn10, stronger effect = lower value
[28] = S. cerevisiae deletion strains, locus YIL066C, strain RNR3, stronger effect = lower value
[29] = S. cerevisiae deletion strains, locus YIL073C, strain SPO22, stronger effect = lower value
[30] = S. cerevisiae deletion strains, locus YIL125W, strain kgd1, stronger effect = lower value
[31] = S. cerevisiae deletion strains, locus YIR030C, strain dcg1, stronger effect = lower value
[32] = S. cerevisiae deletion strains, locus YJL095W, strain BCK1, stronger effect = lower value
[33] = S. cerevisiae deletion strains, locus YJL134W, strain LCB3, stronger effect = lower value
[34] = S. cerevisiae deletion strains, locus YJL168C, strain set2, stronger effect = lower value
[35] = S. cerevisiae deletion strains, locus YJL187C, strain SWE1 (second series), stronger effect = lower value
[36] = S. cerevisiae deletion strains, locus YJR043C, strain POL32, stronger effect = lower value
[37] = S. cerevisiae deletion strains, locus YKL009W, strain mrt4, stronger effect = lower value
[38] = S. cerevisiae deletion strains, locus YKL068W, stronger effect = lower value
[39] = S. cerevisiae deletion strains, locus YKL085W, strain MDH1 (second series), stronger effect = lower value
[40] = S. cerevisiae deletion strains, locus YKL085W, strain MDH1, stronger effect = lower value
[41] = S. cerevisiae deletion strains, locus YKR001C, strain vps1, stronger effect = lower value
[42] = S. cerevisiae deletion strains, locus YLR039C, strain RIC1, stronger effect = lower value
[43] = S. cerevisiae deletion strains, locus YLR058C, strain SHM2, stronger effect = lower value
[44] = S. cerevisiae deletion strains, locus YLR102C, strain apc9, stronger effect = lower value
[45] = S. cerevisiae deletion strains, locus YLR262C, strain YPT6, stronger effect = lower value
[46] = S. cerevisiae deletion strains, locus YLR268W, strain sec22, stronger effect = lower value
[47] = S. cerevisiae deletion strains, locus YLR330W, strain CHS5, stronger effect = lower value
[48] = S. cerevisiae deletion strains, locus YLR371W, strain rom2, stronger effect = lower value
[49] = S. cerevisiae deletion strains, locus YLR418C, strain cdc73, stronger effect = lower value
[50] = S. cerevisiae deletion strains, locus YML016C, strain PPZ1, stronger effect = lower value
[51] = S. cerevisiae deletion strains, locus YML032C, strain rad52, stronger effect = lower value
[52] = S. cerevisiae deletion strains, locus YML124C, strain tub3, stronger effect = lower value
[53] = S. cerevisiae deletion strains, locus YMR078C, strain ctf18, stronger effect = lower value
[54] = S. cerevisiae deletion strains, locus YMR223W, strain ubp8, stronger effect = lower value
[55] = S. cerevisiae deletion strains, locus YMR307W, strain GAS1, stronger effect = lower value
[56] = S. cerevisiae deletion strains, locus YNL067W, strain RPL9B, stronger effect = lower value
[57] = S. cerevisiae deletion strains, locus YNL233W, strain BNI4, stronger effect = lower value
[58] = S. cerevisiae deletion strains, locus YNL250W, strain rad50, stronger effect = lower value
[59] = S. cerevisiae deletion strains, locus YNL271C, strain bni1, stronger effect = lower value
[60] = S. cerevisiae deletion strains, locus YNL298W, strain CLA4, stronger effect = lower value
[61] = S. cerevisiae deletion strains, locus YNL307C, strain MCK1, stronger effect = lower value
[62] = S. cerevisiae deletion strains, locus YNR052C, strain pop2, stronger effect = lower value
[63] = S. cerevisiae deletion strains, locus YOL006C, strain TOP1, stronger effect = lower value
[64] = S. cerevisiae deletion strains, locus YOL012C, strain htz1
[65] = S. cerevisiae deletion strains, locus YOL147C, strain pex11, stronger effect = lower value
[66] = S. cerevisiae deletion strains, locus YOR061W, strain CKA2, stronger effect = lower value
[67] = S. cerevisiae deletion strains, locus YOR069W, strain VPS5, stronger effect = lower value
[68] = S. cerevisiae deletion strains, locus YOR136W, strain idh2, stronger effect = lower value
[69] = S. cerevisiae deletion strains, locus YOR144C, strain elg1, stronger effect = lower value
[70] = S. cerevisiae deletion strains, locus YOR184W, strain ser1, stronger effect = lower value
[71] = S. cerevisiae deletion strains, locus YOR316C, strain cot1, stronger effect = lower value
[72] = S. cerevisiae deletion strains, locus YPR119W, strain clb2, stronger effect = lower value
[73] = S. cerevisiae deletion strains, locus YPR141C, strain kar3, stronger effect = lower value
[74] = S. cerevisiae deletion strains, locus YPR163C, strain tif3, stronger effect = lower value
[75] = S. cerevisiae deletion strains, locus YPR167C, strain met16, stronger effect = lower value
[76] = S. cerevisiae deletion strains, strain wtn01, stronger effect = lower value
[77] = S. cerevisiae strains, strain wild type, stronger effect = lower value

Measured: normalized growth

CC(=O)O[C@H]1CC[C@@]2(C)C(CC[C@]3(C)C2C(=O)C=C2C4[C@@H](C)[C@H](C)CC[C@]4(C(=O)O)CC[C@]23C)C1(C)C (some centres undefined)
active: [37] 1.52 [resistant] | [39] 1.08 [resistant] | [40] 1.08 [resistant]
inactive: S. cerevisiae deletion strains, locus YAL013W, strain DEP1, stronger effect = lower value 1 | [1] 1.03 | [2] 1.01 | [3] 0.989 | [4] 0.993 | [5] 0.981 | [6] 1.01 | [7] 0.971 | [8] 0.992 | [9] 1.01 | [10] 1.03 | [11] 0.995 | [12] 1 | [13] 0.982 | S. cerevisiae deletion strains, locus YEL061C, strain CIN8, stronger effect = lower value 1.01 | [14] 0.988 | [15] 1.01 | [16] 0.991 | [17] 1.01 | [18] 1.04 | [19] 1.01 | [20] 1.01 | [21] 1 | S. cerevisiae deletion strains, locus YGR229C, strain SMI1, stronger effect = lower value 0.994 | [22] 1 | [23] 1.01 | [24] 0.997 | [25] 0.989 | [26] 1.01 | [27] 1.01 | [28] 1 | [29] 1.03 | [30] 0.98 | [31] 0.992 | [32] 1.02 | [33] 1.01 | [34] 0.988 | [35] 1 | [36] 1.02 | [38] 1.03 | [41] 0.978 | [42] 0.99 | [43] 1 | [44] 0.99 | [45] 1.02 | [46] 0.979 | [47] 1.01 | S. cerevisiae deletion strains, locus YLR342W, strain FKS1 (second series), stronger effect = lower value 0.99 | [48] 0.984 | [49] 0.946 | [50] 1.01 | [51] 0.981 | [52] 0.995 | [53] 1.01 | [54] 0.985 | [55] 1.1 | [56] 1.01 | [57] 1.02 | [58] 0.989 | [59] 0.991 | [60] 1.01 | [61] 0.987 | [62] 0.978 | [63] 0.978 | [64] 0.848 | [65] 0.991 | [66] 0.99 | [67] 1.01 | [68] 0.987 | [69] 0.992 | [70] 0.995 | [71] 0.995 | S. cerevisiae deletion strains, locus YPL055C, strain LGE1, stronger effect = lower value 0.994 | S. cerevisiae deletion strains, locus YPL241C, strain CIN2, stronger effect = lower value 1.01 | [72] 1.01 | [73] 0.995 | [74] 1.01 | [75] 0.978 | [76] 0.977 | [77] 1

CC(=O)OC1CC(OC(C)=O)C2(C)C(CC(OC(C)=O)C3(C)C4=CC(=O)OC(=O)C4(C)CCC32)C1(C)C (centres undefined)
inactive: [1] 1.01 | [2] 1 | [3] 1 | [4] 1.01 | [5] 1.02 | [6] 1.02 | S. cerevisiae deletion strains, locus YDL134C, strain PPH21, stronger effect = lower value 1.02 | [7] 1.01 | [8] 0.982 | [9] 0.996 | S. cerevisiae deletion strains, locus YDR150W, strain NUM1, stronger effect = lower value 1.01 | [10] 1.01 | [11] 0.99 | [12] 1.01 | [13] 1.02 | [14] 1 | [15] 0.993 | [16] 0.995 | [17] 1.03 | [18] 0.998 | [19] 1.03 | [20] 1.04 | [21] 1.06 | [22] 1.03 | [23] 0.999 | [24] 1 | [25] 1.01 | [26] 1.01 | [27] 1.01 | [28] 0.99 | [29] 1.04 | [30] 0.993 | [31] 0.999 | [32] 1.04 | [33] 0.997 | [34] 1 | [35] 1.04 | [36] 0.99 | S. cerevisiae deletion strains, locus YJR075W, strain HOC1, stronger effect = lower value 1.01 | [37] 0.992 | [38] 1.01 | [39] 0.987 | [40] 0.987 | S. cerevisiae deletion strains, locus YKL190W, strain CNB1, stronger effect = lower value 1.01 | [41] 0.987 | [42] 1.02 | [43] 1.02 | [44] 1.01 | [45] 0.985 | [46] 0.981 | [47] 1 | [48] 0.987 | [49] 1.03 | [50] 1.01 | [51] 1 | [52] 0.998 | [53] 1 | [54] 1 | [55] 0.916 | [56] 1.05 | [57] 1.02 | [58] 1.02 | [59] 1.01 | [60] 1.01 | [61] 1.02 | [62] 1.03 | [63] 0.98 | [64] 0.765 | [65] 1 | [66] 0.994 | [67] 1.01 | [68] 1.01 | [69] 0.996 | [70] 0.978 | [71] 1.01 | [72] 1.01 | [73] 1.01 | [74] 1.02 | [75] 1.01 | [76] 0.975 | [77] 1
